In PubChem BioAssay AID1159580 (chemical genetic matrix, 2015):
The campaign covered roughly 5,500 compounds. About 2,000 (36%) were called active. Another 18% or so got no clear call; they are omitted. No stated cut-off is given here; in the data, active means normalized growth mostly below about 0.91 (no sharp cut-off); inconclusive means no clear call, values can overlap the other calls; inactive means mostly above about 0.92. This is one part of the list.

Assay: chemical genetic growth profiling, strain panel (AID 1159580);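 further: tested at 20 µM; growth read once vehicle control cultures reached saturation at 30 °C; 1 = growth at the plate median or of vehicle wells; lower values mean less growth of the strain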
Settings: growth OD

Measured: normalized growth

CO[C@@]1(NC(=O)CSCC#N)C(=O)N2C(C(=O)O)=C(CSc3nnnn3C)CSC21 (some centres not stated)
inactive: S. cerevisiae deletion strains, locus YJR075W, strain HOC1, active compounds read low 1.01 | S. cerevisiae deletion strains, locus YKL009W, strain mrt4, active compounds read low 1.04 | S. cerevisiae deletion strains, locus YKL068W, active compounds read low 1.02 | S. cerevisiae deletion strains, locus YKL085W, strain MDH1 (second series), active compounds read low 1.03 | S. cerevisiae deletion strains, locus YKL085W, strain MDH1, active compounds read low 1.03 | S. cerevisiae deletion strains, locus YKL160W, strain elf1, active compounds read low 0.959 | S. cerevisiae deletion strains, locus YKL190W, strain CNB1, active compounds read low 0.995 | S. cerevisiae deletion strains, locus YKR001C, strain vps1, active compounds read low 1.04 | S. cerevisiae deletion strains, locus YKR026C, strain gcn3, active compounds read low 0.996 | S. cerevisiae deletion strains, locus YKR091W, strain srl3, active compounds read low 0.982 | S. cerevisiae deletion strains, locus YLL001W, strain dnm1, active compounds read low 0.96 | S. cerevisiae deletion strains, locus YLL026W, active compounds read low 0.986 | S. cerevisiae deletion strains, locus YLL041C, strain sdh2, active compounds read low 0.978 | S. cerevisiae deletion strains, locus YLR027C, strain aat2, active compounds read low 0.99 | S. cerevisiae deletion strains, locus YLR039C, strain RIC1, active compounds read low 1.07 | S. cerevisiae deletion strains, locus YLR058C, strain SHM2, active compounds read low 1.01 | S. cerevisiae deletion strains, locus YLR102C, strain apc9, active compounds read low 1.04 | S. cerevisiae deletion strains, locus YLR113W, strain HOG1, active compounds read low 0.96 | S. cerevisiae deletion strains, locus YLR221C, strain rsa3, active compounds read low 0.98 | S. cerevisiae deletion strains, locus YLR258W, strain gsy2, active compounds read low 0.98 | S. cerevisiae deletion strains, locus YLR262C, strain YPT6 (second series), active compounds read low 0.981 | S. cerevisiae deletion strains, locus YLR262C, strain YPT6, active compounds read low 1.09 | S. cerevisiae deletion strains, locus YLR268W, strain sec22, active compounds read low 1.02 | S. cerevisiae deletion strains, locus YLR320W, strain mms22, active compounds read low 0.953 | S. cerevisiae deletion strains, locus YLR330W, strain CHS5, active compounds read low 1.01 | S. cerevisiae deletion strains, locus YLR342W, strain FKS1 (second series), active compounds read low 1.01 | S. cerevisiae deletion strains, locus YLR342W, strain FKS1, active compounds read low 0.967 | S. cerevisiae deletion strains, locus YLR357W, strain rsc2, active compounds read low 0.915 | S. cerevisiae deletion strains, locus YLR370C, strain arc18, active compounds read low 0.984 | S. cerevisiae deletion strains, locus YLR371W, strain rom2, active compounds read low 1.04 | S. cerevisiae deletion strains, locus YLR384C, strain iki3, active compounds read low 1 | S. cerevisiae deletion strains, locus YLR418C, strain cdc73, active compounds read low 1.04 | S. cerevisiae deletion strains, locus YML016C, strain PPZ1, active compounds read low 1.01 | S. cerevisiae deletion strains, locus YML032C, strain rad52, active compounds read low 1.05 | S. cerevisiae deletion strains, locus YML120C, strain ndi1, active compounds read low 0.988 | S. cerevisiae deletion strains, locus YML124C, strain tub3, active compounds read low 1.02 | S. cerevisiae deletion strains, locus YMR058W, strain fet3, active compounds read low 1.01 | S. cerevisiae deletion strains, locus YMR078C, strain ctf18, active compounds read low 1.03 | S. cerevisiae deletion strains, locus YMR125W, strain sto1, active compounds read low 1.01 | S. cerevisiae deletion strains, locus YMR129W, active compounds read low 0.995 | S. cerevisiae deletion strains, locus YMR205C, strain PFK2, active compounds read low 0.965 | S. cerevisiae deletion strains, locus YMR223W, strain ubp8, active compounds read low 1.04 | S. cerevisiae deletion strains, locus YMR231W, strain pep5, active compounds read low 0.985 | S. cerevisiae deletion strains, locus YMR263W, strain SAP30, active compounds read low 1.01 | S. cerevisiae deletion strains, locus YMR307W, strain GAS1, active compounds read low 1.05 | S. cerevisiae deletion strains, locus YNL067W, strain RPL9B, active compounds read low 1.01 | S. cerevisiae deletion strains, locus YNL071W, strain lat1, active compounds read low 0.991 | S. cerevisiae deletion strains, locus YNL128W, strain TEP1, active compounds read low 1.02 | S. cerevisiae deletion strains, locus YNL153C, strain GIM3, active compounds read low 1.01 | S. cerevisiae deletion strains, locus YNL183C, strain NPR1, active compounds read low 0.926 | S. cerevisiae deletion strains, locus YNL209W, strain ssb2, active compounds read low 0.988 | S. cerevisiae deletion strains, locus YNL233W, strain BNI4, active compounds read low 1.02 | S. cerevisiae deletion strains, locus YNL248C, strain rpa49, active compounds read low 0.973 | S. cerevisiae deletion strains, locus YNL250W, strain rad50, active compounds read low 1.05 | S. cerevisiae deletion strains, locus YNL271C, strain bni1, active compounds read low 1.04 | S. cerevisiae deletion strains, locus YNL298W, strain CLA4, active compounds read low 1.04 | S. cerevisiae deletion strains, locus YNL307C, strain MCK1, active compounds read low 1.04 | S. cerevisiae deletion strains, locus YNL322C, strain KRE1 (second series), active compounds read low 0.959 | S. cerevisiae deletion strains, locus YNL322C, strain KRE1, active compounds read low 1.02 | S. cerevisiae deletion strains, locus YNR049C, strain mso1, active compounds read low 0.975 | S. cerevisiae deletion strains, locus YNR052C, strain pop2, active compounds read low 1.05 | S. cerevisiae deletion strains, locus YOL006C, strain TOP1, active compounds read low 1.03 | S. cerevisiae deletion strains, locus YOL012C, strain htz1 1.23 | S. cerevisiae deletion strains, locus YOL147C, strain pex11, active compounds read low 1.03 | S. cerevisiae deletion strains, locus YOR001W, strain rrp6, active compounds read low 1.01 | S. cerevisiae deletion strains, locus YOR061W, strain CKA2, active compounds read low 1.01 | S. cerevisiae deletion strains, locus YOR069W, strain VPS5, active compounds read low 1.01 | S. cerevisiae deletion strains, locus YOR070C, strain gyp1, active compounds read low 0.989 | S. cerevisiae deletion strains, locus YOR080W, strain dia2, active compounds read low 0.997 | S. cerevisiae deletion strains, locus YOR083W, strain WHI5, active compounds read low 0.913 | S. cerevisiae deletion strains, locus YOR106W, strain vam3, active compounds read low 0.968 | S. cerevisiae deletion strains, locus YOR136W, strain idh2, active compounds read low 1.04 | S. cerevisiae deletion strains, locus YOR144C, strain elg1, active compounds read low 1.02 | S. cerevisiae deletion strains, locus YOR184W, strain ser1, active compounds read low 1.05 | S. cerevisiae deletion strains, locus YOR231W, strain MKK1, active compounds read low 0.976 | S. cerevisiae deletion strains, locus YOR265W, strain rbl2, active compounds read low 0.974 | S. cerevisiae deletion strains, locus YOR270C, strain vph1, active compounds read low 0.993 | S. cerevisiae deletion strains, locus YOR290C, strain snf2, active compounds read low 0.966 | S. cerevisiae deletion strains, locus YOR316C, strain cot1, active compounds read low 1.03 | S. cerevisiae deletion strains, locus YPL051W, strain arl3, active compounds read low 0.98 | S. cerevisiae deletion strains, locus YPL055C, strain LGE1, active compounds read low 1.05 | S. cerevisiae deletion strains, locus YPL078C, strain atp4, active compounds read low 0.98 | S. cerevisiae deletion strains, locus YPL106C, strain sse1, active compounds read low 0.948 | S. cerevisiae deletion strains, locus YPL240C, strain hsp82, active compounds read low 0.997 | S. cerevisiae deletion strains, locus YPL241C, strain CIN2, active compounds read low 1.01 | S. cerevisiae deletion strains, locus YPL256C, strain CLN2, active compounds read low 1 | S. cerevisiae deletion strains, locus YPR119W, strain clb2, active compounds read low 1.04 | S. cerevisiae deletion strains, locus YPR141C, strain kar3, active compounds read low 1.05 | S. cerevisiae deletion strains, locus YPR163C, strain tif3, active compounds read low 1.03 | S. cerevisiae deletion strains, locus YPR167C, strain met16, active compounds read low 1.04 | S. cerevisiae deletion strains, strain wtn01, active compounds read low 1.02 | S. cerevisiae strains, strain wild type, active compounds read low 1.01
